According to PubChem BioAssay:
Activity calls are given as the source filed them.

Assays:
[1] = test system: Plasmodium falciparum Sir2 (PF13_0152, Sir2A); experiment: pfSir2 binders on small-molecule microarrays, primary screen, biochemical, small-molecule microarray, 635 nm fluorescence (AID 1098); settings: small-molecule microarray binding, fluorescence 635 nm; higher = more signal;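 further: score merges spot fluorescence intensity with its signal-to-noise ratio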
[2] = small-molecule microarray binders of probe aDKK1, primary screen, biochemical, biotinylated probe, 635/667 nm fluorescence (AID 1099); settings: higher = more signal;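 further: score merges 667nm spot fluorescence with signal to noise across triplicate slides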
[3] = small-molecule microarray binders of probe aCHRDL2, primary screen, biochemical, biotinylated probe, 635/667 nm fluorescence (AID 1100); settings: higher = more signal
[4] = splicing luciferase reporter signal modulators, primary screen, spliceosome inhibition project, cell-based, HEK293, splice +/- reporter (AID 1101); settings: luminescence, 24 h, higher = more signal, called active from +8 up or from −8 down;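 further: HEK293 cells carrying a splicing-competent luciferase reporter gene; test concentration not given here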
[5] = target: Fibroblast growth factor 10 (Homo sapiens) (UniProt O15520); experiment: FGF10 binders on small-molecule microarrays, primary screen, biochemical, small-molecule microarray, 635 nm fluorescence (AID 1102); settings: FGF10 binding, fluorescence 635 nm, higher = more signal
Fibroblast growth factor 10 (Homo sapiens), sequence (O15520 whole entry, looked up): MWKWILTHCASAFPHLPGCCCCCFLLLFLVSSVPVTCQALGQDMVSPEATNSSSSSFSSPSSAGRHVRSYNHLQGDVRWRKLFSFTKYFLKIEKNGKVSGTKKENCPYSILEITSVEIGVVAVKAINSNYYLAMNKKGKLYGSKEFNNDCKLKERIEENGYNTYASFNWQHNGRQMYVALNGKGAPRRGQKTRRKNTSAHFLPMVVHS

[6] = test system: glycogen synthase kinase-3 (GSK3A per assay name; protocol says GSK3B); experiment: GSK3 binders on small-molecule microarrays, primary screen, biochemical, small-molecule microarray, 635 nm fluorescence, GSK3A (AID 1103); settings: small-molecule microarray binding, fluorescence 635 nm; higher = more signal; further: the record names both GSK3A and GSK3B
[7] = target: Epidermal growth factor receptor (Homo sapiens) (UniProt P00533); experiment: EGFR binders on small-molecule microarrays, primary screen, biochemical, small-molecule microarray, 635 nm fluorescence (AID 1104); settings: EGFR binding, higher = more signal;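 further: score merges 667 nm emission intensity with spot signal to noise over triplicate slides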
Epidermal growth factor receptor (Homo sapiens), sequence (P00533 whole entry, looked up): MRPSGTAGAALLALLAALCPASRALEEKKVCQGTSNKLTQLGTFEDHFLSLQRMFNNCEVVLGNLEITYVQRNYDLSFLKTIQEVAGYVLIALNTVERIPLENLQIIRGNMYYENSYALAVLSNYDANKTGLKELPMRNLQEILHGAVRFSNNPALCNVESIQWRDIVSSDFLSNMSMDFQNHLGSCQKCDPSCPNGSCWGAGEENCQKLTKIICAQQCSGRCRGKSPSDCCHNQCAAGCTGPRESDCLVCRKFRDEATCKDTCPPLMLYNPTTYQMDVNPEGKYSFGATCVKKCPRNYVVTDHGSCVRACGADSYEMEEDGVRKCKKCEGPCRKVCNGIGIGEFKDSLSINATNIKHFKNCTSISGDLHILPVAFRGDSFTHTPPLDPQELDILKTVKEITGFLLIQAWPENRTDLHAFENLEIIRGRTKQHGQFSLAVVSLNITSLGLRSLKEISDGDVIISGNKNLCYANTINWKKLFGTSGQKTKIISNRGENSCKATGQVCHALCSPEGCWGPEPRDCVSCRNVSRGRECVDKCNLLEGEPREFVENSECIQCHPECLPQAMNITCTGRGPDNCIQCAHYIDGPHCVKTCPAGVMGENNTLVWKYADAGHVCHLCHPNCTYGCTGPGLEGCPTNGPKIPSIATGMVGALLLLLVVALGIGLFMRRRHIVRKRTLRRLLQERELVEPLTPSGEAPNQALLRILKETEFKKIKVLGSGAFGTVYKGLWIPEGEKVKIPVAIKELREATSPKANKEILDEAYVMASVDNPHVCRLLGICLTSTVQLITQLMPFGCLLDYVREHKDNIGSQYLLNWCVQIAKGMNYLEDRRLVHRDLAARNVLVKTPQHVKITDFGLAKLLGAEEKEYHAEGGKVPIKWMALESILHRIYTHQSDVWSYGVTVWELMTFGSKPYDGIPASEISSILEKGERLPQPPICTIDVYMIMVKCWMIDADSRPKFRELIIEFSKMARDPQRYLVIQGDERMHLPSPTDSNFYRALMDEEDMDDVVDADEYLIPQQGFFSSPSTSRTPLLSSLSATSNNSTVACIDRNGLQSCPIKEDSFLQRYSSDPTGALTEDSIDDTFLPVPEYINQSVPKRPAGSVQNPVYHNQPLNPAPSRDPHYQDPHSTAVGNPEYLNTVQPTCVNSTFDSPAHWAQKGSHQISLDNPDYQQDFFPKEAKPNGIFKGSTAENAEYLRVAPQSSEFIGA

[8] = target: Follistatin-related protein 3 (Homo sapiens) (UniProt O95633); experiment: FSTL3 binders on small-molecule microarrays, primary screen, biochemical, small-molecule microarray, 635 nm fluorescence (AID 1105); settings: FSTL3 binding, higher = more signal;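 further: score merges emission near 667 nm and signal to noise per printed spot across three slides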
Follistatin-related protein 3 (Homo sapiens), sequence (O95633 whole entry, looked up): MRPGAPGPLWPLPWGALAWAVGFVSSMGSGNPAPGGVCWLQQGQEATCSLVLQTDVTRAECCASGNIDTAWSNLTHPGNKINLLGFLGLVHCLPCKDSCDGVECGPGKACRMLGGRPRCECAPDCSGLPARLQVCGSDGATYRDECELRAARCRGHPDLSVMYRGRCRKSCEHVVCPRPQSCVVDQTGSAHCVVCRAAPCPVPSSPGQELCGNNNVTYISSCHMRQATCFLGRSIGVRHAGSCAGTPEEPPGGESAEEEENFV

[9] = target: Dickkopf-related protein 1 (Homo sapiens) (UniProt O94907); experiment: DKK1 binders on small-molecule microarrays, primary screen, biochemical, small-molecule microarray, 635 nm fluorescence scan (AID 1106); settings: DKK1 binding, higher = more signal;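 further: score merges emission near 667 nm with signal to noise over three replicate slides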
Dickkopf-related protein 1 (Homo sapiens), sequence (O94907 whole entry, looked up): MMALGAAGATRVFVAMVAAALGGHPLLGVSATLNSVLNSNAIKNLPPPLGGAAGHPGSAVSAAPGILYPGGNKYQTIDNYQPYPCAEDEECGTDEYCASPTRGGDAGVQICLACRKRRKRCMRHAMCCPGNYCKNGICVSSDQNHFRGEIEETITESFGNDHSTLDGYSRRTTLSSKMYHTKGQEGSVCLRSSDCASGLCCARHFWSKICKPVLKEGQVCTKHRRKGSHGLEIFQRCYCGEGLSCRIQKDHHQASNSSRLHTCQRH

[10] = test system: Inhibin beta A chain (activin A); experiment: INHBA (activin A) binders on microarrays, primary screen, biochemical, small-molecule microarray, 635 nm fluorescence scan (AID 1107); settings: small-molecule microarray binding, higher = more signal;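 further: mouse activin A protein probed at 4.33 µg/mL on printed slides; score merges bound-protein fluorescence near 667 nm with spot signal-to-noise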
[11] = test system: Human papillomavirus type 1a protein E7 (residues 44-93); experiment: HPV1a E7 fragment binders on microarrays, primary screen, biochemical, small-molecule microarray, residues 44-93, 635 nm fluorescence (AID 1108); settings: small-molecule microarray binding, fluorescence 635 nm; higher = more signal;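 further: E7 fragment applied at 1 µg/mL in TBST for 1 h at 4 C; score combines spot fluorescence with its signal to noise ratio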
[12] = modulators of HCV replicon luciferase signal, primary screen, HCV replication inhibitor project, Huh7 cells, luciferase reporter (AID 1109); settings: 48 h, higher = more signal;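 further: huh7 hepatoma cells harbouring a luciferase neomycin HCV replicon reporter; luciferase luminescence as measure of HCV replicon replication; test concentration not given here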
[13] = target: Left-right determination factor 2 (Homo sapiens) (UniProt O00292); experiment: LEFTY2 binders on small-molecule microarrays, primary screen, biochemical, small-molecule microarray, 635 nm fluorescence scan (AID 1110); settings: LEFTY2 binding, higher = more signal
Left-right determination factor 2 (Homo sapiens), sequence (O00292 whole entry, looked up): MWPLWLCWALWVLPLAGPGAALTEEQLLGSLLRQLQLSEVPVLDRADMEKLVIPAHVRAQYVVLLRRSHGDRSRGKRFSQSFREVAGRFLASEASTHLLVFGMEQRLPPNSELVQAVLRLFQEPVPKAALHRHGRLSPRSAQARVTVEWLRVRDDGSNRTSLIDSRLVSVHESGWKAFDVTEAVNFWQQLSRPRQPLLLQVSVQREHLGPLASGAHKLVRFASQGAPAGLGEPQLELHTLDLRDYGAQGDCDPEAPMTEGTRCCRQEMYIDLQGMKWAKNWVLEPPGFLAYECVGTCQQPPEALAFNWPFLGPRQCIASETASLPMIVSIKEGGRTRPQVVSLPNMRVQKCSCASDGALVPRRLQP

[14] = target: Calmodulin-1 (Homo sapiens) (UniProt P0DP23); experiment: CALM1 binders on microarrays, EGTA buffer, profiling panel, biochemical, small-molecule microarray, Cy5-labelled CALM1 (AID 1111); settings: Cy5-CALM1 binding fluorescence, higher = more signal;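 further: labelled calmodulin applied in Tris saline Tween buffer holding calcium plus EGTA and DTT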
[15] = target: Calmodulin-1 (Homo sapiens) (UniProt P0DP23); experiment: calcium-bound CALM1 binders on microarrays, profiling panel, artefact control for SMM control-protein annotation, biochemical, small-molecule microarray, Cy5-labelled CALM1, plus calcium (AID 1112); settings: Cy5-CALM1 binding fluorescence, higher = more signal;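 further: score merges spot fluorescence with signal to noise from triplicate slides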
[16] = small-molecule microarray binders of probe aWnt5a, primary screen, biochemical, biotinylated probe, 635/667 nm fluorescence (AID 1113); settings: higher = more signal;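 further: score merges 667 nm fluorescence intensity with signal-to-noise per printed feature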
[17] = small-molecule microarray binders of probe aShh, primary screen, biochemical, biotinylated probe, 635/667 nm fluorescence (AID 1114); settings: higher = more signal;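 further: probe is biotin-labelled aShh protein from a stem cell growth factor screen; measures binding of labelled protein to compounds printed on the slide; score merges feature fluorescence at 667 nm with signal-to-noise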
[18] = small-molecule microarray binders of probe aNog, primary screen, biochemical, biotinylated probe, 635/667 nm fluorescence (AID 1115); settings: higher = more signal;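 further: probe is biotinylated aNog protein used at 0.15 µg/mL for 1 h at 4 C; z-score combines 667 nm fluorescence of each spot with its signal to noise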
[19] = target: Torsin-1A-interacting protein 1 (Homo sapiens) (UniProt Q5JTV8); experiment: LAP1 binders from COS7 cell lysate, primary screen, small-molecule microarray, 635/667 nm fluorescence (AID 1116); settings: COS7-hLAP1 lysate binding, 635 nm fluorescence, higher = more signal
Torsin-1A-interacting protein 1 (Homo sapiens), sequence (Q5JTV8 whole entry, looked up): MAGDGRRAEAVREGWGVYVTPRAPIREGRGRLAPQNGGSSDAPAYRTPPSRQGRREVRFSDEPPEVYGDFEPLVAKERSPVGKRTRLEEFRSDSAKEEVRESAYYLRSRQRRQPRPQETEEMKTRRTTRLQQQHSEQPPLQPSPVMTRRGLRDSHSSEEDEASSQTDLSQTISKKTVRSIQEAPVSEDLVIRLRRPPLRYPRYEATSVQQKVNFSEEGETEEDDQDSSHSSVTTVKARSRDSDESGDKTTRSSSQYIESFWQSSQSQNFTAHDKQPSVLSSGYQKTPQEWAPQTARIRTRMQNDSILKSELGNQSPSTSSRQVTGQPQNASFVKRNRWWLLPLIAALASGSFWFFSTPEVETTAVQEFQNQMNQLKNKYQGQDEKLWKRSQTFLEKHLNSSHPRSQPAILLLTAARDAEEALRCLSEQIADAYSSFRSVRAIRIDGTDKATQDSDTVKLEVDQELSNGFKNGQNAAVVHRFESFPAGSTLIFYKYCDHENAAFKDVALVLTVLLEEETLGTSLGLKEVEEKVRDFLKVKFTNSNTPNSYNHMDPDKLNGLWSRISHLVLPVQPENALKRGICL

[20] = target: Alpha-bungarotoxin (Bungarus multicinctus) (UniProt P60615); experiment: alpha-bungarotoxin binders on microarray, profiling panel, artefact control for SMM control protein annotation, biochemical, small-molecule microarray, Alexa647 label, 635/667 nm fluorescence (AID 1117); settings: alpha-BTX-A647 binding fluorescence, higher = more signal
Alpha-bungarotoxin (Bungarus multicinctus), sequence (P60615 whole entry, looked up): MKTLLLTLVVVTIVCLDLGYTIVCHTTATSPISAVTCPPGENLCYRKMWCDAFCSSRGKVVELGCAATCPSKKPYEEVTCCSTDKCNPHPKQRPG

Compound	composite z-score [1]	composite z-score [2]	composite z-score [3]	z-score [4]	composite z-score [5]	composite z-score [6]	composite z-score [7]	composite z-score [8]	composite z-score [9]	composite z-score [10]	composite z-score [11]	z-score [12]	composite z-score [13]	composite z-score [14]	composite z-score [15]	composite z-score [16]	composite z-score [17]	composite z-score [18]	composite z-score [19]	composite z-score [20]
O=C(NC1CC1)[C@@H]1c2ccccc2C(=O)N(C2Cc3ccccc3C2)[C@H]1c1ccc(CO)cc1	0.188	-0.053	0.438	0.199 (inactive)	0.467	1.3	0.473	0.53	0.951	0.338	1.32	-0.865	0.716	-0.199	-0.253	-0.0512	-0.457	-0.608	0.599	0.154
COc1ccc([C@H]2OC[C@@H]3CCC(=O)N32)cc1	0.178	-0.235	-0.374	-0.00375 (inactive)	0.66	1.17	0.339	0.954	0.294	0.0892	0.493	0.574	0.556	-0.313	-0.525	-0.18	0.0062	-0.324	0.493	-0.122
COc1ccc([Si](C)(C)[C@@H]2[C@@H](CCn3cc(CCO)nn3)O[C@]3(C(=O)N(Cc4cccc(N5C(=O)c6cccc7cccc5c67)c4)c4ccccc43)[C@H]2C)cc1	0.686	-0.212	-0.197	-1.23 (inactive)	0.648	0.433	0.0345	0.922	0.135	0.546	1.37	-5.22	-0.0227	0.911	0.506	-0.0256	-0.0192	0.406	0.868	0.664
CC(C)(C)OC(=O)CC[C@]1(C(N)=O)N=C(c2ccc(OCCCO)cc2)O[C@H]1c1ccccc1	0.883	1.32	1.35	0.138 (inactive)	1.36	0.555	-0.589	-0.188	-1.16	0.976	-0.0059	0.666	-0.23	2.64	1.66	0.116	0.707	1.36	3.07	2.12
COC(=O)[C@@]1(Cc2ccc(OC)cc2)[C@H]2c3cc(C(=O)N4CCCC4)n(CCCNc4ncc(C(F)(F)F)cc4Cl)c3C[C@H]2CN1C(=O)c1ccccc1	0.596	1.63	0.941	-2.98 (inactive)	0.595	0.673	0.659	0.95	0.244	1.11	0.958	-2.32	0.0792	1.33	0.74	0.901	0.76	-0.447	-0.0323	0.884
Cc1ccc(S[C@]2(C(=O)O)CC(=O)N(C(C)C)[C@@H]2c2ccc(CO)cc2)cc1	0.161	-0.11	0.34	-0.448 (inactive)	0.224	-0.207	-0.468	0.147	0.0142	0.754	0.253	-0.625	-0.193	-0.0058	-0.529	-0.12	0.216	-0.294	1.42	0.644
CCOC(=O)C[C@H]1[C@H](OC(=O)c2ccc(-c3ccccc3)cc2)[C@@H](NC(=O)c2ccccc2)c2cc(OCCCO)ccc2N1C(=O)c1ccc2ccccc2n1	-0.0092	0.32	0.339	0.00513 (inactive)	0.47	0.538	-0.0158	0.309	0.234	-0.466	1.29	-1.09	-0.196	1.2	0.963	-0.0643	-0.0011	0.176	0.629	0.552
[N-]=[N+]=Nc1ccccc1C[C@@]1(C(=O)N2CCCCC2)N=C(c2ccc(OCCCO)cc2)O[C@@H]1c1ccccc1	1.18	0.901	1.07	-0.969 (inactive)	0.465	1.29	-0.209	0.112	-0.174	0.803	-0.108	-1.2	0.0334	1.83	0.914	-0.0459	-0.0904	1.79	1.52	1.07
COC(=O)[C@]1(Cc2ccccc2)N=C(c2ccc(OCCCO)cc2)O[C@@H]1c1ccccc1N=[N+]=[N-]	1.54	0.124	0.527	-1.56 (inactive)	0.79	0.519	-0.0527	0.257	-0.0949	0.796	1.33	-3.25	0.123	0.39	0.245	-0.0236	-0.0709	-0.595	-0.279	0.0359
C#CCN(C/C=C/c1ccccc1)[C@H](CO)c1ccccc1	-0.222	-0.583	-0.506	0.985 (inactive)	0.0797	0.0831	-0.0239	0.598	0.358	-0.283	-0.414	-1.74	0.171	-0.653	-0.472	-0.0919	-0.262	-0.326	-0.0349	-0.0338
